We go through 40 compounds from PubChem BioAssay (NCATS).

Results filed as inconclusive are left out. A number with no mark means an inactive call. Active and inactive are the calls of the source. Calls follow the shape of the dose curve; as a rule, active = well fitted activation curve with a large enough effect; inconclusive = small, poorly fitted or top-dose-only effect; inactive = no such curve, though single readings can be large or run the other way.
Potency is read from the fitted curve at half-maximal effect.

Sequence of Cellular tumor antigen p53 (Homo sapiens) (P04637 whole entry, looked up): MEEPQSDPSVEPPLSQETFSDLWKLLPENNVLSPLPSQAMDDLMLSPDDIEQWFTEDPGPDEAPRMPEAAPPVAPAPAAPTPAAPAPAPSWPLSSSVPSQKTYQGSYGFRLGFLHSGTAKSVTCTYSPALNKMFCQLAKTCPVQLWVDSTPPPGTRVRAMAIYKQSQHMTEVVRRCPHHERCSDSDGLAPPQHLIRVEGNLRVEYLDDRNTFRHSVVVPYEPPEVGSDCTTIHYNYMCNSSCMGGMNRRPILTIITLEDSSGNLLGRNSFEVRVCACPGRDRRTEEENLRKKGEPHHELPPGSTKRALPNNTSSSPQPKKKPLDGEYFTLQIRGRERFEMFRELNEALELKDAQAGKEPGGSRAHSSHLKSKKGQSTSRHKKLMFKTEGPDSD

The assay has as its target Cellular tumor antigen p53 (Homo sapiens) (UniProt P04637). Kind of assay: Primary qHTS for small molecule compounds that upregulate eGFP-tagged delta133p53alpha (in N-terminal) cells. (AID 2060322). Also: nearly all actives have a fitted effect of over 75% in size.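 As to activation: cells pre-induced with doxycycline then dosed without doxycycline; series mostly up to about 56 µM; 0% = DMSO vehicle and 100% = reference activator.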 The following applies: NCI-H358 eGFP-delta133p53alpha fluorescence, 24 h; activation: hits give high values. The essentials:
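NCI-H358 cells pre-induced 24 h with 10 ng/ml doxycycline for eGFP-delta133p53alpha, plated dox-free and exposed 24 h at 37C to titrated compounds. Fixed, Hoechst-stained; gated GFP peak intensity by laser scanning cytometry, normalized to DMSO (0%) and 57.5 uM 5-azacytidine (100%).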
Background: Quantitative high-throughput screening tests each substance at several concentrations.
For `NC1CCC(Nc2nc(Nc3ccc(C(=O)N4CCCCC4)cc3)c3ncn(-c4cccc(F)c4)c3n2)CC1` (stereo not given), the activation was -1.24%.
Still for that read-out and setting: the result for `CCCCc1cc2ccccc2c(OCCN(C)C)n1` reads -0.565%; that for `COc1ccc(C=CC(=O)Nc2ccccc2C(=O)O)cc1OC`, 5.12%.
On the same count and under the same terms, in the case of `c1ccc(CCNc2nc(-c3ccccc3)cs2)cc1` it was 20.1%; in that of `O=C1C(CCC(O)c2ccc(F)cc2)C(c2ccc(O)cc2)N1c1ccc(F)cc1` (stereo not given), -15.6%.
With `Cc1c[nH]c(C=C2C(=O)Nc3ccccc32)c1CCC(=O)O`, the Potency is 24.3 µM (active).
Take `CN1CCC[C@@H]1CCO[C@](C)(c1ccccc1)c1ccc(Cl)cc1`: the activation was 26.6%.
The same measure, in the same setting: in the case of `CCN(CC)CC(=O)OCC(=O)[C@@]1(O)CC[C@H]2[C@@H]3CCC4=CC(=O)CC[C@]4(C)[C@H]3[C@@H](O)C[C@@]21C` it was -4.18%.
For the compound `CCC1(c2cnc[nH]2)Cc2ccccc2C1`, the activation was -7.53%.
Same read-out and setting: in the case of `COc1cc(C)c(C=CC(C)=CC=CC(C)=CC(=O)O)c(C)c1C` it was 21.4%.
Regarding `C[C@@]12CCC[C@H]1[C@@H]1CC[C@H]3C[C@@H](O)CC[C@]3(C)[C@H]1CC2`, the activation was -12.6%.
On the same count and under the same terms, the result for `CC=CC1=C(C(=O)O)N2C(=O)[C@H](NC(=O)[C@H](N)c3ccc(O)cc3)[C@@H]2SC1` reads 11.1%.
On to `Nc1nc2ncc(CNc3ccc(C(=O)N[C@@H](CCC(=O)O)C(=O)O)cc3)nc2c(=O)[nH]1`, for which the activation is -10%.
Still for that read-out and setting: the result for `C/C(=C(/OCCOc1ccc(Cl)cc1)c1ccc(Cl)cc1Cl)n1ccnc1` reads 7.53%; that for `O=C1C(Cl)=C(N2CCOCC2)C(=O)N1c1ccc(Cl)c(Cl)c1`, -1%; that for `NCC(=O)O`, 13%.
The same measure, in the same setting: in the case of `Cc1ccc2c(Br)cc(Br)c(O)c2n1` it was -18.4%; in that of `O=C(N/N=C/c1ccc([N+](=O)[O-])o1)c1ccc(O)cc1`, 24.3%; in that of `O=C1C(CCS(=O)c2ccccc2)C(=O)N(c2ccccc2)N1c1ccccc1` (stereo not given), 15.1%.
For `NS(=O)(=O)c1cc(-c2nn[nH]n2)c(NCc2cccs2)cc1Cl`, the activation is 5.02%.
Same read-out and setting: the result for `CC(=O)N[C@@H](CC(C)C)C(=O)O` reads 0%; that for `CC1(C)[C@H]2CC[C@]3(C)[C@@H](C(=O)C=C4[C@@H]5C[C@@](C)(C(=O)O)CC[C@]5(C)CC[C@]43C)[C@@]2(C)CC[C@@H]1O`, 3.97%.
The same measure, in the same setting: in the case of `CC1CCCCN1CCCOC(=O)c1ccc(OC2CCCCC2)cc1` (stereo not given) it was -7.53%; in that of `COc1cc(Cl)cn2c(-c3cccc(NC4CNC4)n3)cnc12`, -0.246%.
Take `OCc1ccccc1O`: the activation was -1.69%.
As to `O=Cc1ccc(O)c(O)c1O`, the activation was -4.18%.
On the same count and under the same terms, in the case of `O=C(OCC(O)CO)c1ccccc1Nc1ccnc2c(C(F)(F)F)cccc12` (stereo not given) it was -13.4%.
Regarding `COc1ccnc2[nH]cc(C(=O)C(=O)N3CCN(C(=O)c4ccccc4)C[C@@H]3C)c12`, the activation is 3.59%.
Still for that read-out and setting: in the case of `CN(C)[C@@H](CCOc1cccc2ccccc12)c1ccccc1` it was 8.7%; in that of `NS(=O)(=O)Cc1noc2ccccc12`, 10.9%; in that of `O=C(O)CCCCC1CCSS1` (stereo not given), 5.08%.
Same read-out and setting: the result for `O=C(O)c1ccccc1S` reads 19.8%; that for `CCCCCN=C(N)NN=Cc1c[nH]c2ccc(OC)cc12`, 31%; that for `CC(C=CC=C(C)C=CC1=C(C)CCCC1(C)C)=CC=CC=C(C)C=CC=C(C)C=CC1=C(C)CCCC1(C)C`, 13.6%.
Regarding `c1ccc2c(c1)CCc1ccccc1N2`, the activation is 10.7%.
Take `O=C(O)Cc1ccc2c(c1)C(=O)c1ccccc1CO2`: the activation is 7.34%.
In the case of `C=C1[C@H](n2cnc3c(=O)[nH]c(N)nc32)C[C@H](O)[C@H]1CO`, the activation was -20.5%.
Same read-out and setting: the result for `Cc1cc(=O)[nH]c(=S)[nH]1` reads 19.2%; that for `CC1(c2ccccc2)OC(C(=O)O)=CC1=O` (stereo not given), 26.8%.
On to `CC(=O)O[C@H]1C[C@@H]2CC[C@H]3[C@H]4C[C@H]([N+]5(C)CCCCC5)[C@@H](OC(C)=O)[C@@]4(C)CC[C@@H]3[C@@]2(C)C[C@H]1N1CCCCC1`, for which the activation is -4.56%.
